# Data as given in PubChem BioAssay (NCATS).
# Values joined by “and” are separate entries in the source; they are usually repeats but may differ in a detail not shown here. Equal entries are not always repeated. Records with an inconclusive call do not appear. Entries that show only a call come without a potency. A number with no mark means an inactive call. Active and inactive are the calls of the source. The call rests on the fitted dose curve; in most records, active means well fitted curve in the direction sought with a large enough effect; inconclusive means small, poorly fitted or top-dose-only effect, or another doubt; inactive means no such curve, though single readings can be large; an effect the other way counts as inactive or inconclusive.
# Legend:
# [1] = P-glycoprotein substrates identified in KB-3-1 adenocarcinoma cell line, qHTS therapeutic library screen (AID 1346986); further: nearly all actives have a fitted effect of over 60% in size;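 further: potency is for cytotoxicity meaning loss of cell viability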
# Method in brief: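 72 h cell-killing screen, 500 cells/well, CellTiter-Glo luminescence. Paired lines KB-3-1/KB-8-5-11; P-gp dependence checked by tariquidar co-treatment and HEK-293 MDR-19 versus empty-vector cells.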
# [2] = P-glycoprotein substrates identified in KB-8-5-11 adenocarcinoma cell line, qHTS therapeutic library screen (AID 1346987); further: nearly all actives have a fitted effect of over 65% in size; on activity change, negative = cytotoxicity: series mostly up to about 44 µM
# Method in brief: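 Compounds are pinned in dose-response onto KB-8-5-11 cells (500 cells/well, colchicine-free medium) and left 72 h at 37 degree C. CellTiter-Glo luminescence then yields AC50 values.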
# Potency means the concentration at half of the fitted maximal effect.
smiles,measurement,setting,value
Nc1nc(OCc2cc(Br)cs2)c2[nH]cnc2n1,Potency,[1],inactive
same,Potency,[2],inactive
CN(C)c1ccc(NC(=O)NS(=O)(=O)c2ccc(Cl)cc2)cc1,Potency,[1],inactive
same,Potency,[2],inactive
CC1(C)CCC2(C(=O)OC3OC(COC4OC(CO)C(O)C(O)C4O)C(O)C(O)C3O)CCC3(C)C(=CCC4C5(C)CCC(OC6OCC(O)C(O)C6O)C(C)(C)C5CCC43C)C2C1O (stereo not drawn),outcome,[1],inactive [at 9.29 µM]
same,outcome,[2],inactive [at 9.29 µM]
C[C@H]1CC[C@@]2(OC1)O[C@H]1CC3[C@@H]4CC[C@@H]5C[C@@H](O[C@@H]6O[C@H](CO)[C@@H](O[C@@H]7O[C@H](CO[C@@H]8OC[C@@H](O)[C@H](O)[C@H]8O)[C@@H](O[C@@H]8O[C@H](CO)[C@H](O)[C@H](O)[C@H]8O)[C@H](O)[C@H]7O)[C@H](O)[C@H]6O)CC[C@]5(C)C4CC[C@]3(C)[C@H]1[C@@H]2C (stereo partly drawn),outcome,[1],inactive [at 9.29 µM]
same,"activity change, negative = cytotoxicity",[2],3.95% [at 9.29 µM]
C=C1C(=O)O[C@@H]2/C=C(/C)[C@@H](OC(C)=O)C/C=C(\C)C[C@@H](OC(=O)/C(=C/CO)CO)[C@@H]12,Potency,[1],inactive
same,Potency,[2],inactive
C=C1CCC2[C@](C)(CCC[C@@]2(C)C=O)[C@H]1CC/C(C)=C/CO (stereo partly drawn),Potency,[1],inactive
same,Potency,[2],inactive
CC1(CO)CC(O)[C@]2(C(=O)O)CCC34CC3(C=CC3[C@]5(C)C(CC[C@]34C)C(C)(CO)[C@@H](O)[C@H](O)[C@@H]5O)C2C1 (stereo partly drawn),Potency,[1],inactive
same,Potency,[2],inactive
COc1cc(/C=C2\CC[C@H]3COC[C@@H](c4cc(F)c(F)c(F)c4)N3C2=O)ccc1-n1cnc(C)c1,Potency,[1],inactive
same,Potency,[2],inactive
CC#CC(=O)Nc1ccc2ncnc(Nc3cccc(Br)c3)c2c1,Potency,[1],10.3 µM (active)
same,Potency,[2],11.6 µM (active)
CC1=CC2/C=C(\C)CCC(O)C/C=C/C(=O)OC23C(=O)NC(CC(C)C)C3C1C (stereo not drawn),Potency,[1],inactive
same,Potency,[2],inactive
CCC(C)/C=C(C)/C=C/C1=CC2=C(Cl)C(=O)C(C)(OC(C)=O)C(=O)C2(O)C(OC)O1 (stereo not drawn),Potency,[1],inactive
same,Potency,[2],inactive
C=C1C(=O)O[C@@H]2/C=C(\C)CC/C=C(/C=O)[C@H](OC)[C@@H](OC(=O)C(C)C)[C@@H]12,Potency,[1],inactive
same,Potency,[2],inactive
C[C@@H]1O[C@@H](O[C@H]2CC[C@@]3(C)C(CC[C@]4(C)C3CC=C3[C@@H]5CC(C)(C)CC[C@]5(C(=O)O[C@@H]5O[C@H](CO)[C@@H](O)[C@H](O)[C@H]5O)CC[C@]34C)[C@]2(C)CO)[C@H](O)[C@H](O[C@@H]2O[C@H](CO)[C@@H](O)[C@H](O)[C@H]2O)[C@H]1O (stereo partly drawn),outcome,[1],inactive [at 9.29 µM]
same,"activity change, negative = cytotoxicity",[2],3.4% [at 9.29 µM]
CCN1CCC[C@@H]1CNC(=O)c1ccc2c(c1)NC(=O)c1cccc(C)c1S2,Potency,[1],inactive
same,Potency,[2],inactive
C=C1CC[C@@H]2[C@](C)(CO)[C@H](O)CC[C@@]2(C)[C@@H]1CC(O)C1=CCOC1=O (stereo partly drawn),Potency,[1],inactive
same,Potency,[2],inactive
C[C@H](Nc1ncnc2nc[nH]c12)c1cc2cccc(Cl)c2c(=O)n1-c1ccccc1,Potency,[1],20.6 µM (active)
same,Potency,[2],inactive
CCN1CCN(Cc2ccc(NC(=O)c3ccc(C)c(Oc4ccnc5[nH]ccc45)c3)cc2C(F)(F)F)CC1,Potency,[1],16.4 µM (active)
same,Potency,[2],10.1 µM (active)
CCC/C=C/C(=O)O[C@H]1CC(C)(C)CC2[C@@]13[C@H](O)C[C@]1(C)[C@@]2(CCC2[C@@]4(C)CC[C@H](O[C@@H]5O[C@H](C(=O)O)[C@@H](O)[C@H](O[C@@H]6O[C@H](CO)[C@H](O)[C@H](O)[C@H]6O[C@@H]6O[C@@H](C)[C@H](O)[C@@H](O)[C@H]6O[C@@H]6OC[C@](O)(CO)[C@H]6O)[C@H]5O[C@@H]5O[C@H](CO)[C@H](O)[C@H](O)[C@H]5O)C(C)(C)C4CC[C@]21C)O[C@H]3O (stereo partly drawn),outcome,[1],inactive [at 9.29 µM]
same,outcome,[2],inactive [at 9.29 µM]
CC(=O)O[C@@H]1C2=C(O)C(=O)[C@](C)(OC(C)=O)C(=O)C2=CO[C@@]12O[C@@H](C)CC[C@H]2OC(C)=O,Potency,[1],inactive
same,Potency,[2],inactive
CC(C)C[C@@H](N)C(=O)N[C@H]1C(=O)N[C@@H](CC(N)=O)C(=O)N[C@H]2C(=O)N[C@H]3C(=O)N[C@H](C(=O)N[C@H](C(=O)O)c4cc(O)cc(O)c4-c4cc3ccc4O)[C@H](O)c3ccc(c(Cl)c3)Oc3cc2cc(c3O[C@@H]2O[C@H](CO)[C@@H](O)[C@H](O)[C@H]2O[C@H]2C[C@](C)(N)[C@H](O)[C@H](C)O2)Oc2ccc(cc2Cl)[C@H]1O,Potency,[1],inactive
same,Potency,[2],inactive
C=C(C)C1=C[C@@]2(C)C(=CC1=O)CC[C@@H](O)[C@@H]2C,Potency,[1],inactive
same,Potency,[2],inactive
CC(=O)O[C@@H]1CC[C@@]2(C)C(CC[C@]3(C)C2[C@H](O)C=C2[C@H]4[C@@H](C)[C@H](C)CC[C@]4(C)CC[C@]23C)[C@@]1(C)C(=O)O (stereo partly drawn),Potency,[1],inactive
same,Potency,[2],inactive
COc1cccc(OCCCN)c1-c1cc(Nc2cnc(C#N)cn2)n[nH]1,Potency,[1],0.146 µM (active)
same,Potency,[2],1.3 µM (active)
C1=C/COCc2cc(ccc2OCCN2CCCC2)Nc2nccc(n2)-c2cccc(c2)COC/1,Potency,[1],4.61 µM (active)
same,Potency,[2],4.61 µM (active) and 7.31 µM (active)
COc1cc(O)c2c(c1)/C=C/C[C@H](O)[C@H](O)C(=O)/C=C\C[C@H](C)OC2=O,Potency,[1],6.51 µM (active)
same,Potency,[2],9.2 µM (active) and 8.2 µM (active)
C/C=C(/C=C(C)/C=C/C=C/C=C(\C)C(=O)C12OC1C(O)(CCO)NC2=O)C(=O)OC (stereo not drawn),Potency,[1],inactive
same,Potency,[2],inactive
C=C1CC[C@@H](O)[C@]2(C)CC[C@H]3C(=C)C(=O)O[C@@H]3[C@@H]12,Potency,[1],inactive
same,Potency,[2],inactive
COc1cc(C(=O)NC(=S)Nc2cccc(NC(=O)c3ccccc3)c2)cc(OC)c1OC,Potency,[2],inactive
N#Cc1ccc(-c2ccc(S(=O)(=O)Nc3cccc(N)n3)cc2)cc1,Potency,[2],inactive
O=S(=O)(NCc1cccc2ccccc12)c1cc(Cl)c(Oc2cccc(N3CCNCC3)c2)s1,Potency,[2],16.4 µM (active)
CC[C@H](C)/C=C(C)/C=C/C1=CC2=C(Cl)C(=O)[C@](C)(O)[C@H](OC(C)=O)[C@H]2CO1,Potency,[2],inactive
